The supplement of paper PMC3334620
In all, about 33,000 sequences were measured (“E-score (-0.5 to 0.5)”: median about -0.016, highest 2% from about 0.3 on). This excerpt belongs to a sample that is enriched for the highest values.

Target: T1, Yer184c (UniProt P39961)
T1 sequence: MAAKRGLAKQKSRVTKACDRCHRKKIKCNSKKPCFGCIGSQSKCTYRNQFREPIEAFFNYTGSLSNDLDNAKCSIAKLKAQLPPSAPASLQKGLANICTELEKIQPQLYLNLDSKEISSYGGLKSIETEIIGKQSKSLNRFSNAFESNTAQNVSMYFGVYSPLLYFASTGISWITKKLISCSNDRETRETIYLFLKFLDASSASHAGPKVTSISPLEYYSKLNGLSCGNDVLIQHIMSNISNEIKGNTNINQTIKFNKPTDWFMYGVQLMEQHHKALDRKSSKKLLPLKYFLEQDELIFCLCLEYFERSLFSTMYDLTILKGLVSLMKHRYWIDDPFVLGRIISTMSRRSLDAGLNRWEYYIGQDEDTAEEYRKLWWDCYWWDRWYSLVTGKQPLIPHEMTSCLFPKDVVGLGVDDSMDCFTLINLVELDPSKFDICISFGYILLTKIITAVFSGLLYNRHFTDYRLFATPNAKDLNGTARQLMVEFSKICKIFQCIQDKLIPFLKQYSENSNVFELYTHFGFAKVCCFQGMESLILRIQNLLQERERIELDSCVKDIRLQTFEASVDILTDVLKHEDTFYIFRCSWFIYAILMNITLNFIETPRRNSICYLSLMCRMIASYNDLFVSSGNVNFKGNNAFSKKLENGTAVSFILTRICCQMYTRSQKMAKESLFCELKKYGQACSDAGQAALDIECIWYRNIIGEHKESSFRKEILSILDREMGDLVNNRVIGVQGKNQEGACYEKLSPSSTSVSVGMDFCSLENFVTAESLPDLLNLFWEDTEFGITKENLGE
Test: PBM E-score (8-mer binding enrichment) (E-score (-0.5 to 0.5)); higher = stronger / more preferred TF binding
Conditions: protein concentration: 100 nM; construct: GST-full length
Experimental: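 Universal 'all 10-mer' protein binding microarrays (Agilent AMADID 015681) probed with GST-tagged S. cerevisiae TFs (full-length or DBD) made by in vitro transcription/translation (PURExpress), about 100-200 nM. Bound TF was detected with fluorescent anti-GST. Each ungapped 8-mer (which stands for itself and its reverse complement) is scored by the PBM enrichment score (E-score), a modified Wilcoxon-Mann-Whitney statistic from -0.5 to +0.5, computed with the Universal PBM Analysis Suite. Scale: above 0.35 generally sequence-specific binding.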

Point of comparison: ACTCGGAA, “PBM E-score” value 0.341. Against it:
- CGTCCCGA — lower, 0.0521
- GATCTGAC — lower, -0.0541
- ATTGCCGC — lower, 0.162
- CTTGCCGA — lower, 0.22
- ATTGCCAG — lower, -0.0205
- GTTGCCGA — higher, 0.373
- GCTGCCGA — lower, 0.292
- ATTGCCGG — higher, 0.348
- ATTGCCCA — lower, -0.102
- GTTGCCCA — lower, -0.0158
- ATTGCCGA — lower, 0.311
- TCCTGCGA — lower, 0.00447
- GGCCAACA — lower, -0.0401
- GCTGTTAC — lower, -0.0967
- CTTAGCAA — lower, 0.0294
- TCCTGCAA — lower, -0.0596
- AGGCATAT — lower, 0.0107
- ACGCCAGA — lower, -0.132
- CAACCGCG — lower, 0.306
- TAACCGGA — lower, 0.279
- CAACCGCC — lower, -0.042
- CAACCGGG — lower, 0.14
- CAACCGAA — lower, 0.258
- CAACCGGA — higher, 0.373
- CAACCGCA — lower, 0.0386
- GAACCGGA — higher, 0.349
- CAACCGGC — lower, 0.323
- CTACCGGC — lower, 0.0792
- GAACCGGC — lower, 0.18
- CAACCGAC — lower, 0.238
- CTCTAACA — lower, 0.0218
- AGTTCGAT — lower, -0.0396
- AGGTGAAC — lower, -0.112
- ACGTTGCT — lower, -0.0994
- CGGATGGA — lower, 0.207
- ATCACAAT — lower, 0.0634
- CAAGCGCA — lower, 0.0414
- CCCACCTA — lower, -0.241
- GGTATCAA — lower, -0.0802
- AGACCGGC — lower, 0.128
- AAACCGGC — lower, 0.313
- AAACCGCC — lower, 0.147
- AAACCGGA — lower, 0.306
- AAACCGGG — lower, 0.0839
- AAACCGGT — lower, 0.216
- ATTTAGAC — lower, 0.121
- AAAACCCG — lower, 0.163
- TAAGCCGA — higher, 0.369
- CAAGCCTG — lower, -0.271
- CAAGCCCA — lower, -0.326
- CAAGCCGC — lower, -0.0146
- AAAGCCGG — higher, 0.351
- CAAGCCGG — lower, 0.327
- AAAGCCGA — lower, 0.174
- CAAGCCGA — lower, 0.324
- CCAGCCGA — lower, 0.205
- GAAGCCGA — lower, 0.287
- AAAGCCGC — lower, 0.188
- AAAGCCGT — lower, 0.262
- CTCACAAG — lower, -0.177
- AAGGTCGG — lower, -0.018
- TAGGTGAA — lower, 0.0169
- CACCAACA — lower, -0.23
- GGCTATCA — lower, 0.131
- TGTCGGAA — lower, 0.163
- GCTCGGAA — lower, 0.334
- CCTCGGAA — lower, 0.28
- ACTCGGAT — lower, 0.268
- ACTCGGAC — lower, 0.208
- TCTCGGAA — lower, 0.334
- GCTCGGAC — lower, 0.187
- GCTCGGTA — lower, 0.129
- GCAGCAGC — lower, -0.0995
- CCATAGCG — lower, -0.124
- CGGTCTCA — lower, 0.0469
- GGACGCCA — lower, -0.224
- CCTCTTCA — lower, -0.18
- ACTCTCGG — higher, 0.344
- ATTCTCGC — lower, -0.192
- ACTCTCGC — lower, -0.169
- ACTCTCGA — lower, -0.0924
- ATTCTCGG — higher, 0.345
- ATTCTCGA — lower, 0.0246
- ACCACGAT — lower, -0.0131
- AGTTATGG — lower, -0.0312
